Here are results for 106 compounds from ChEMBL document CHEMBL4513216, “Probing the Open Global Health Chemical Diversity Library for Multistage-Active Starting Points for Next-Generation Antimalarials” (ACS Infect Dis, 2020).

Structures are written as SMILES. Out of some 68,000 compounds screened, about 2,700 (4%) showed an effect of 50% or more. This is one part of a sample in which strong results are shown more often than they occur.

In this assay the test system is Plasmodium berghei. In words: Screen against P. berghei liver stage (PbLuc), transformed with Luciferase, at 2uM. In kind it is functional, HepG2. The following applies: tested at 2 uM.
As to `CC(Cn1cccn1)NC(=O)NCCc1cccnc1` (stereo unspecified), the INHIBITION is 10.53%. Take `COCCOc1cccc(CNCc2ccc(-n3cncn3)nc2)c1`: the INHIBITION came out at 5.47%. On to `COc1ccc(CN2CCn3cc(CN4CCCCC4)nc3C2)cc1`, for which the INHIBITION was found to be -5.87%. With `CS(=O)(=O)c1cncnc1C1CCCN(C(=O)Nc2ccc(F)cc2)C1` (stereo unspecified), the INHIBITION is -0.7%. The value for `c1cnc(N2CCC(OCCN3CCCCC3)C2)nc1` (stereo unspecified) was 56.47%. The value for `COc1ccc(CN2CCN(Cc3nccn3C)C(C)C2)cc1F` (stereo unspecified) was -13.34%; that for `O=C1CC(c2ccccc2)c2sc(C(=O)O)c(-c3ccccc3)c2N1` (stereo unspecified) was 4.74%. The value for `CC[C@@H](c1ccccc1)n1c(C2CC2)n[nH]c1=O` was 43.05%. Regarding `CCN(CC)CCN1CCO[C@H]2[C@@H](OCc3ccccn3)CC[C@@H]21`, the INHIBITION is listed as -31.4%. `CN(Cc1ccc(Cl)s1)C(=O)Cn1nc(-c2ccc(F)cc2)oc1=O`: the INHIBITION was found to be 14.82%. For the compound `CCOC(=O)N(C)C1CCN(Cc2cnc3ccccn23)CC1`, the INHIBITION is given as 2.26%.

Take `CN1CCN(C2CCN(Cc3nc(-c4ccoc4)no3)CC2)C1=O`: the INHIBITION was -17.31%.

Turning to `CSc1ccc(NCC(=O)NCC(=O)N2CCCC2)cc1F`, the INHIBITION was -30.18%. The value for `COCC(=O)N1C[C@@H]2CCCO[C@@H]2[C@H](N(C)Cc2ccco2)C1` was -17.76%.

In the case of `CCCNC(=O)NCc1cccnc1OC`, the INHIBITION is on record as 56.12%. For the compound `COc1c(C2CCCN2C(=O)c2ccnc(N(C)C)c2)c(C)nn1C` (stereo unspecified), the INHIBITION is reported as 30.91%.

With `Cn1c(C2CC2)nc2c1CCN(CCOc1ccc(C#N)cc1)C2`, the INHIBITION amounted to 55.52%. Next, `CC(C)n1cnnc1C1CCCN(S(=O)(=O)CCCF)C1` (stereo unspecified): -33.29%; `COCC(C)(C#N)NC(=O)c1cn(-c2cccc(Cl)c2F)nn1` (stereo unspecified): -10.98%.

With `O=C(CNC(=O)c1c(F)cccc1Cl)Nc1ccc(F)cn1`, the INHIBITION is on record as 67.28%. Take `NC(=O)C1CCN(C(=O)NCc2ccc3c(c2)OCCO3)CC1`: the INHIBITION was 42.17%.

Turning to `c1ccc2oc(CCCN3CCOC(Cn4cncn4)C3)nc2c1` (stereo unspecified), the INHIBITION stood at 53.11%.

On to `O=C(CN1CCCC1c1nc2cc(F)ccc2[nH]1)NCc1ccccn1` (stereo unspecified), for which the INHIBITION was 57.75%. As for `Cn1c(CN2CCCCCC2)cc(=O)c(O)c1CN1CCCC1`, the INHIBITION is 29.19%. On to `CC(=O)N1CCC(C(=O)NCCN2CCC(C)CC2)CC1`, for which the INHIBITION is 44.99%. Next, `CSc1nccc(N2CCN(C)C3(CCC(=O)N(CC4CC4)CC3)C2)n1` (stereo unspecified): 55.4%; `CN(C)c1ncccc1CNC(=O)NCc1ccco1`: 37.15%. Next, `C[C@@H](NCc1cccc(Cl)c1)c1onc(-c2ccc(F)cc2)c1C(=O)O`: 37.54%. With `Cc1ccc([C@@H]2CN(S(=O)(=O)N3CCC(C)CC3)C[C@H]2N(C)C)cc1`, the INHIBITION was 65.1%. The value for `CC(Cc1ccccc1F)NC(=O)CCC1=NC(=C2N=CN=N2)NO1` (stereo unspecified) was 24.12%; that for `Cc1ccc(C(C)NCc2c(C(C)C)nn(C)c2N2CCOCC2)o1` (stereo unspecified) was -41.76%; that for `COC[C@@]12CCO[C@@H]1CCN(C(=O)COc1ccc(C)cc1)C2` was -42.87%. For the compound `Cc1nn(C)c(N(C)C)c1CNCc1cccc(CN(C)C(C)C)c1`, the INHIBITION worked out at 44.39%.

Turning to `CCc1nc2c(NCC3COc4c(cccc4OC)C3)ncnc2o1` (stereo unspecified), the INHIBITION is listed as 1.39%. Regarding `CC(C)(O)CN1CCN(C(=O)c2cccn2Cc2cccnc2)CC1`, the INHIBITION is on record as 54.5%. For the compound `CCc1n[nH]c(C2CN(C(=O)CCc3cscn3)CCO2)n1` (stereo unspecified), the INHIBITION was 12.81%. Next, `COc1cccc(Cl)c1C(C(=O)O)N1CCC(O)(c2cccnc2)CC1` (stereo unspecified): -4.09%; `CCc1nccn1C1CCCN(C(=O)c2ccc3c(c2)nnn3C)C1` (stereo unspecified): 58.05%. Next, `Cc1cccc(-c2noc(CNC(C)Cn3cc(C)cn3)n2)c1` (stereo unspecified): -26.75%; `Cc1noc(C)c1CN1CCC2(CC1)NC(=O)CC2c1ccccc1` (stereo unspecified): 20.01%; `Cc1ccccc1-n1nc(C)c(CN(C)C(C)Cc2ccccn2)c1C` (stereo unspecified): -74.1%. The value for `CNc1nc(N2CCC3(CCCNC3=O)C2)nc2c1CCC2` (stereo unspecified) was 56.49%. As for `Cc1cccc(N(CC(=O)c2ccccc2)C2=NCCCCC2)c1`, the INHIBITION came to -17.7%. Next, `Cc1sc2nc(CCN)nc(N3CCN(S(C)(=O)=O)CC3)c2c1C`: 20.77%. For `CCOc1cc(CN(C)CCC(=O)OC)ccc1OC(F)F`, the INHIBITION amounted to 14.96%.

On to `CC(NCc1c(C(C)C)nn(C)c1N(C)C)C(=O)NC1CCCC1` (stereo unspecified), for which the INHIBITION was determined as 10.04%. `CCn1c(C)nnc1SCCNC(=O)Cn1cnc2ccccc2c1=O`: the INHIBITION was 38.67%.

As for `COCCNC(=O)[C@H]1C[C@@](CC(C)C)(C(=O)O)N(C)[C@H]1c1cccnc1`, the INHIBITION was 20.32%. With `CC(C)c1nccn1C(C)C(=O)NC1Cc2ccccc2C1` (stereo unspecified), the INHIBITION is listed as 51.72%. For the compound `O=C(Cn1ccnc1)N(CCO)CCSc1ccc(Cl)cc1`, the INHIBITION was 56.21%.

On to `COc1ccc2[nH]cc(CCNC(=O)C3CCCN(C(C)=O)C3)c2c1` (stereo unspecified), for which the INHIBITION is reported as 13.65%.

In the case of `COc1ccccc1CCNC(=O)CNC1CCc2nc(C)nn2C1` (stereo unspecified), the INHIBITION turned out to be 35.56%. In the case of `O=C(CCc1ccccc1)NCC(O)c1c(F)cccc1F` (stereo unspecified), the INHIBITION amounted to -17.44%. The value for `O=C(NC1CCC1)[C@@H]1CCO[C@@H]2CCN(C3CCCC3)C[C@@H]21` was 23.93%; that for `Cc1ccc2c(c1)SCC(=O)N2CC(=O)N1CCC[C@H]1c1nc(C)no1` was 22%; that for `Cc1nc(CN(C)C(=O)c2cccc(CC3CCNCC3)c2)no1` was 24.36%. The value for `CCNC(=O)C(C)NC(=O)Nc1ccccc1Cl` (stereo unspecified) was 12.43%; that for `CO[C@H]1CCN(Cc2cnn(C)c2)[C@@H]2CN(Cc3ccncc3)C[C@H]12` was -22.28%; that for `CCc1cnc(N)nc1NC(C)c1ccc(C)c(C)c1` (stereo unspecified) was 35.84%.

Regarding `CCN(Cc1ccccc1)C(=O)CN1CCOC(Cn2cncn2)C1` (stereo unspecified), the INHIBITION is on record as 32.41%. Turning to `Cc1nc2cc(O)nn2c(C)c1CCC(=O)N(C)Cc1ccccc1`, the INHIBITION is 37.41%. For the compound `CC(C)c1nn(C)c(Cl)c1CNCc1ccc2c(c1)OCCO2`, the INHIBITION is given as 8.37%.

As for `O=C(NCc1ccco1)[C@H]1C[C@@H]2CCN(c3cccc(F)c3)C[C@H]2O1`, the INHIBITION was 45.28%. Regarding `CC1=C(C#N)C(=O)N(C)C(=O)/C1=C\C1=Cc2ccccc2OC1`, the INHIBITION was determined as 53.81%. Turning to `CCc1cc(CNC(=O)NCC(c2ccco2)N2CCCC2)[nH]n1` (stereo unspecified), the INHIBITION is given as 42.11%. As to `OC(c1ccccn1)C1CCN(Cc2cc3n(n2)CCNC3)CC1` (stereo unspecified), the INHIBITION is 60%. Consider `COCc1cc(N(C)CCC(O)c2ccccc2)n2nccc2n1` (stereo unspecified), for which the INHIBITION was 45.87%. Next, `Cc1nc(CNCC2CNc3ccnn3C2)cs1` (stereo unspecified): 0.05%; `CCn1ccnc1CNCC(c1ccc(C)s1)N1CCOCC1` (stereo unspecified): 76.65%.

`CNC(=O)c1cc2c(nc1NCC(C)C)CCN(C)CC2`: the INHIBITION came out at 20.21%. Next, `Cc1cccc(C)c1NC(=O)c1cccc(N(C)S(C)(=O)=O)c1C`: -11.34%; `COCCn1cnc(-c2cc(C(=O)NC(C)C)c3ccccn23)c1`: 1.48%. Regarding `CCc1ocnc1C(=O)Nc1ccc2ccn(CCN(C)C)c2c1`, the INHIBITION was found to be 53.19%. As to `CC(=O)N[C@@H](C)C(=O)NCc1cccnc1Oc1ccccc1F`, the INHIBITION is -66.28%.

`OCCOCCNCC1(c2ccc(F)cc2)CCOC1` (stereo unspecified): the INHIBITION was -18.52%. As for `CNc1cccc(C2CCN(C(C)=O)CC2)n1`, the INHIBITION was determined as 28.4%. Next, `CN(Cc1ccncn1)C(=O)CCc1[nH]nc2c1CCCC2`: -2.31%. The value for `CC(c1ccncc1)n1cc2nc(N(C)C)[nH]cc-2c1=O` (stereo unspecified) was 20.82%; that for `OC(COCc1ccco1)CN1CCc2c(ncn2C2CC2)C1` (stereo unspecified) was 35.23%. The value for `CS(=O)(=O)NCc1cnc2n1CCN(Cc1ccoc1)CC2` was 50.17%; that for `Cc1cc(C(=O)N2CCc3nc(C4CCCN4)ncc3C2)cs1` (stereo unspecified) was 40.31%; that for `CCN(CC)Cc1cc(C(=O)N2CCCC(O)(CO)C2)c(C)o1` (stereo unspecified) was 35.42%. `COCCNC(=O)c1nnc2ccc(N3CCOCC3)cc2n1`: the INHIBITION is recorded as 26.54%. For the compound `CCS(=O)(=O)N1CCC2(CC1)CN(c1cncnc1)C(=O)CO2`, the INHIBITION is -28.81%.

Regarding `CS(=O)(=O)NCCCN1CCCC1c1ccsc1` (stereo unspecified), the INHIBITION turned out to be 51.46%. The value for `CN(C)Cc1cccc(C(=O)N2CCCC(n3cncn3)C2)c1` (stereo unspecified) was 21.39%; that for `CCCn1ncc(C(=O)NC(C)c2c(C)nn(CC)c2C)c1C` (stereo unspecified) was -21.14%. Turning to `CC(Cc1c(F)cccc1F)NC(=O)CN(CC(N)=O)C(C)C` (stereo unspecified), the INHIBITION came out at 58.53%. The value for `Cn1cc(CNC2CCCN(Cc3noc(C4CC4)n3)C2)cn1` (stereo unspecified) was 2.08%; that for `CC(C)Oc1ncccc1CNC(=O)N1CCOCC1` was -10.84%.

On to `C1CN(CC2CC2)C(COCC2CC2)c2nnn(CC3CC3)c21` (stereo unspecified), for which the INHIBITION was determined as 61.44%. `COCCN(C)C(=O)Cn1cccc(OC)c1=O`: the INHIBITION was -14.84%. The value for `O=S(=O)(NCC1CCN(c2cnccn2)CC1)c1ccc(F)c(Cl)c1` was 20.8%.

Take `CCOCCN1CCC(C(=O)c2cc(F)ccc2F)CC1`: the INHIBITION is listed as 43%. Regarding `CNC(=O)C1=NOC2(CCN(Cc3nccs3)C2)C1` (stereo unspecified), the INHIBITION is listed as 5.9%.

Regarding `CC(C)NC(=O)[C@@H]1C[C@@H]2CCN(Cc3ccoc3)C[C@H]2O1`, the INHIBITION was found to be 0%. Next, `NC(=O)C1CCN(C(=O)c2cccn2Cc2cccs2)C1` (stereo unspecified): -8.9%.

`CN1CCN(Cc2cn3c(n2)CN(Cc2ccncc2)CC3)CC1`: the INHIBITION is 51.26%. Next, `c1ccc(Cn2cc3c(n2)C(COCC2CC2)OCC3)nc1` (stereo unspecified): 7.73%. The value for `CNC(=O)Cc1ccccc1NC(=O)C1CCN(C2CCCCC2)C1` (stereo unspecified) was -0.39%; that for `NCCc1cccc(CN2CCN(c3ccccc3)C(=O)C2)c1` was 22.72%; that for `CCOC(C)c1noc(CN(C)C(=O)c2ccncc2)n1` (stereo unspecified) was 20.14%. Next, `CC(C)c1ccc(CCC(=O)N2CCOCC2c2ncon2)cc1` (stereo unspecified): 15.47%; `Cc1nc(CN2CC(Cc3ccccc3)CC2=O)no1` (stereo unspecified): -12.68%; `c1ccc(Cc2noc(CCNC3CCOC4(CCOCC4)C3)n2)cc1` (stereo unspecified): -7.16%. Turning to `CS(=O)(=O)NCc1n[nH]c2c1CCN(C(=O)c1ccsc1)C2`, the INHIBITION was determined as 19.56%.
